ZTA counter – ZTA (EBV) inhibition in EBNA-1 counter-screen; inhibition, % at 11 µM; P03206; AID 2234; 320,000 tested, 0.15% active; ZTA-DNA binding, fluorescence polarization; in the data active = inhibition above about 33%
Target sequence (P03206 whole entry, looked up): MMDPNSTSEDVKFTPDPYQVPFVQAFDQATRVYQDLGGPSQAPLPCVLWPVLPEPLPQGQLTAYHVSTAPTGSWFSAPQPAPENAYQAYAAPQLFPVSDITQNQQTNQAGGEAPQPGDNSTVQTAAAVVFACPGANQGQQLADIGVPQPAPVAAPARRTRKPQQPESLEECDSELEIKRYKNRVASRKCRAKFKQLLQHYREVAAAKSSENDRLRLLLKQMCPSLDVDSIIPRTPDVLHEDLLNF
PAFAH2 FP inh – PAFAH2 enzyme inhibitors, primary screen, biochemical, fluorescence polarization, human; inhibition, % at 3.39 µM; recombinant PAFAH2, FP-rhodamine activity probe; Platelet-activating factor acetylhydrolase 2, cytoplasmic (Homo sapiens), Q99487; 340,000 tested, 0.99% active; AID 492956, 2010;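 active = inhibition above the mean over all tested compounds plus 3 SD, cut at about 30% in these data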;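 note: inhibitors block probe labeling of enzyme so polarization drops; 0% = enzyme with DMSO and 100% = wells lacking PAFAH2 protein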
PAFAH1B3 inh – PAFAH1B3 enzyme inhibitors, primary screen, biochemical, fluorescence polarization, human; 340,000 tested, 0.28% active; Platelet-activating factor acetylhydrolase IB subunit alpha1 (Homo sapiens), Q15102; inhibition, % at 3.39 µM; recombinant PAFAH1B3, FP-rhodamine probe;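 active = inhibition above the screen-wide average of all tested compounds plus 3 SD, cut at about 25% in these data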;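 note: 0% = enzyme with DMSO only and 100% = wells lacking PAFAH1B3 protein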
Target sequence (Q15102 whole entry, looked up): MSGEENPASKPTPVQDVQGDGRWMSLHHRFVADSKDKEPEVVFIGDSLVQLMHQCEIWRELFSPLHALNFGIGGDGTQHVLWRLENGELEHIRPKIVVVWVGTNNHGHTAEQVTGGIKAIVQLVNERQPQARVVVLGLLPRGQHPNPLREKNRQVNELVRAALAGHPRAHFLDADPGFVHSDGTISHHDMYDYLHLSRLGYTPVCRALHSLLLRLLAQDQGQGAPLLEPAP
pPAFAH inh – pPAFAH enzyme inhibitors, primary screen, biochemical, fluorescence polarization, human; Platelet-activating factor acetylhydrolase (Homo sapiens), Q13093; recombinant pPAFAH, FP-rhodamine probe fluorescence polarization; inhibition, % at 3.39 µM; 330,000 tested, 1.5% active; AID 463082, 2010;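 active = inhibition above the mean inhibition across the screen plus 3 SD, cut at about 25% in these data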;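 note: inhibitors block binding of the rhodamine activity-based probe so polarization drops; 0% = enzyme with DMSO and 100% = wells lacking pPAFAH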
EBNA-1 inhibitor – EBNA-1 DNA-binding inhibitors, primary screen, biochemical, fluorescence polarization. inhibition, % at 14.8 µM. 300,000 tested, 0.34% active; in the data active = inhibition above about 28%
PAFAH1B2 inh – PAFAH1B2 enzyme inhibitors, primary screen, biochemical, fluorescence polarization, human | Platelet-activating factor acetylhydrolase IB subunit alpha2 (Homo sapiens), P68402 | recombinant PAFAH1B2, FP-rhodamine activity probe | inhibition, % at 3.39 µM | 340,000 tested, 1.2% active | AID 492953, 2010;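 active = inhibition above the mean of all tested compounds plus 3 SD, cut at about 24% in these data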;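 note: 0% = enzyme with DMSO and 100% = wells lacking PAFAH1B2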
An asterisk follows results filed as active; / = no result given; + = active, no number. Hits are enriched below; roughly 2.9% of the tested compounds scored in any of these assays.

SMILES	ZTA counter	PAFAH2 FP inh	PAFAH1B3 inh	pPAFAH inh	EBNA-1 inhibitor	PAFAH1B2 inh
COc1ccccc1CNC(=O)c1n[nH]c2ccccc12	10.2	2.1	-1.0	27.8*	-2.9	-0.5
COc1ccccc1NC(=O)CCn1c(=O)c2cccn2c2ccccc21	7.1	-1.3	2.7	4.3	1.0	2.8
C[C@H](CO)N1C[C@H](C)[C@H](CN(C)Cc2ccc(-c3ccccc3)cc2)Oc2ccc(NS(=O)(=O)c3ccccc3)cc2CC1=O	/	-0.3	-1.1	34.0*	/	4.5
CSc1nc(SCCO)c2sc3nc(-c4ccco4)c4c(c3c2n1)CC(C)(C)OC4	/	9.6	1.3	/	/	-3.8
N#CCSc1ncnc2ccccc12	9.9	1.9	6.3	1.5	0.8	11.2
CN(C)c1ccc(N=Cc2cccn2C)cc1	+	8.8	17.5	18.9	+	5.7
CC(C)c1nc2cc(C(=O)N3CCN(c4cnccn4)CC3)ccc2o1	8.4	0.6	-4.4	0.0	7.2	4.7
CC1CCC(C(C)C)C(OC(=O)CSc2nnc(N)s2)C1 (configuration not stated)	-9.1	6.5	2.4	-1.6	-0.8	27.1*
CCOC(=O)C1CCCN(c2cc(=O)n(C3CCCCC3)c(=O)[nH]2)C1 (configuration not stated)	-2.0	4.9	-1.9	-8.1	-7.5	-3.5
O=C(NC(Cc1ccccc1)C(=O)O)OCC1c2ccccc2-c2ccccc21 (configuration not stated)	-4.6	3.0	10.0	6.7	8.5	27.0*
Cc1c(Br)c(O)c(Br)c(O)c1/C=N/n1c(-c2ccccc2)n[nH]c1=S	-8.5	22.4	34.8*	14.1	-13.8	14.0
Cc1ccc(S(=O)(=O)N2CCOCC2)cc1C(=O)OCC(=O)NC1CC1	-2.4	2.3	4.5	-0.7	/	2.9
Cc1ccc(SCC(=O)OCC(=O)NCCc2ccccc2)cc1	0.0	3.8	9.1	27.7*	/	49.9*
O=C1C=CC(=O)c2c(O)c(N3CCN(CCO)CC3)c(Cl)c(O)c21	/	40.7*	49.5*	/	/	27.5*
O=C(O)c1ccn2c(C(=O)c3ccc(Cl)cc3)c(-c3ccccc3)cc2c1	24.4	8.1	-2.6	17.9	7.5	59.0*
CCOc1ccc(/C=C/c2nc(C#N)c(NCCCOC)o2)cc1	6.5	-2.7	15.4	28.2*	7.7	2.2
Nc1nc(-c2cccc(F)c2)cs1	1.5	1.5	7.0	-1.9	-8.3	45.3*
CCOc1ccc(S(=O)(=O)Nc2ccc(C(=O)NCC(c3ccc(OC)cc3)N3CCOCC3)cc2)cc1 (configuration not stated)	/	-0.3	-4.5	-0.4	/	1.9
Cc1ccc(NS(=O)(=O)c2cccs2)c(C)c1	-10.6	-12.1	4.0	27.6*	3.0	4.0
CC[n+]1c(/C=C/N(C)c2ccccc2)n(-c2ccccc2)c2ccc(-c3nc4ccccc4s3)cc21	42.0*	-8.9	1.0	17.0	15.1	0.3
CCN(CC)S(=O)(=O)c1ccc(C(=O)OCC(=O)NCc2ccco2)cc1	11.9	-1.1	11.1	17.4	2.7	-2.4
NS(=O)(=O)c1cccc(NC(=O)COC(=O)c2cc(Cl)ccc2[N+](=O)[O-])c1	0.3	7.0	6.2	0.6	0.7	-3.0
CN(C1=C(N2CCCCC2)C(=O)c2ccccc2C1=O)c1ccccc1	-2.7	10.5	17.2	2.9	1.6	6.7
Cn1c(=O)c2c(nc3n2CC(COc2ccccc2)O3)n(C)c1=O (configuration not stated)	/	-1.9	5.6	/	/	-0.5
COC(=O)c1sc(-c2ccc(C(C)(C)C)cc2)cc1NC(=O)CSCC(=O)O	15.1	5.3	3.7	32.2*	-1.8	2.3
SMILES	ZTA counter	PAFAH2 FP inh	PAFAH1B3 inh	pPAFAH inh	EBNA-1 inhibitor	PAFAH1B2 inh
Cc1ccc(NC(=O)CSc2n[nH]c(-c3ccncc3)n2)cc1C	6.0	-2.9	-0.3	28.9*	-6.5	3.6
Cc1ccc(/C=C/C2=Cc3c(sc(NC(=O)CSc4n[nH]c(N)n4)c3C#N)C(C)(C)C2)o1	7.4	/	/	57.7*	49.2*	/
CC(Oc1ccc(Br)cc1)C(=O)NCC(c1cccs1)N1CCOCC1 (configuration not stated)	1.5	3.0	10.5	1.7	-5.4	26.5*
CCCCCCSc1nnc2[nH]c(=O)cc(N)n12	14.0	2.0	4.2	1.1	2.1	26.1*
O=C(Cn1cc[n+](CC(=O)c2ccccc2)c1)c1ccccc1	-21.5	1.4	7.1	13.4	-3.4	1.9
O=C(CN1CCCCCC1)N/N=C/c1ccc2ccccc2c1	/	-2.1	14.4	/	/	5.6
COc1cc(C(C)=O)ccc1OCC(=O)NCC(c1ccc(F)cc1)N1CCOCC1 (configuration not stated)	/	8.3	2.4	28.1*	/	0.6
Cc1nn(-c2ccccc2)c2c1CC(=O)Nc1ccccc1-2	/	-3.6	14.6	/	/	31.1*
CN(C)C(CNC(=O)c1ccc(S(=O)(=O)Nc2ccccc2)cc1)c1ccco1 (configuration not stated)	9.8	1.1	5.6	29.3*	1.3	1.8
O=C(COC(=O)COc1ccc(Br)cc1)NCCC1=CCCCC1	8.6	-0.8	-4.7	10.8	-9.7	29.9*
O=C(COC(=O)c1ccc(Cl)c([N+](=O)[O-])c1)Nc1ccccc1OC(F)F	-18.9	25.7	-1.0	31.9*	-2.9	-0.1
COc1ccc(Cc2nc3ccc(C(=O)N(C)CCn4ccnc4)cc3o2)cc1OC	-9.5	10.0	6.2	-1.6	-6.5	-3.1
O=C(CSc1nc2ccccc2c(=O)n1-c1ccccc1)c1c[nH]c2ccccc12	-1.9	-11.7	-12.1	-6.6	37.2*	-10.6
O=C(NCc1ccc(OC(F)(F)F)cc1)C1CC2Cn3c(nc4ccccc43)C2N1c1ccccc1 (configuration not stated)	23.1	2.2	1.2	4.2	10.2	7.2
Cc1nn(C)c(C)c1C(C)NC(=O)c1cc(COc2ccc(F)c(F)c2)on1 (configuration not stated)	14.9	-3.5	9.4	4.3	0.2	0.7
CCCCCOC(=O)C1=C(C)NC(=O)NC1c1ccc2c(c1)OCO2 (configuration not stated)	13.1	8.2	2.4	4.8	2.5	8.8
O=C1C(Cc2c[nH]c3ccccc23)NC(=S)N1C1CCCCC1 (configuration not stated)	-2.1	-0.4	7.5	3.6	-3.9	1.1
Cn1cc([N+](=O)[O-])c(C(=O)Nc2ccn(C34CC5CC(CC(C5)C3)C4)n2)n1	3.2	1.4	1.8	-0.8	-18.1	25.3*
O=C(CCNC(=O)c1ccccc1Cl)Nc1ccc(S(=O)(=O)Nc2ncccn2)cc1	18.6	4.3	-1.8	-3.1	12.2	0.1
Cc1nnc(-c2cccc(Br)c2)c2cn(-c3cccc(Br)c3)nc12	-3.9	1.6	-6.2	32.2*	3.6	-3.2

Screening results deposited in PubChem by The Scripps Research Institute Molecular Screening Center.
